Measurements as given in PubChem BioAssay AID2314 (National Center for Advancing Translational Sciences (NCATS), 2010).
The campaign covered roughly 300,000 compounds. About 37,000 (12%) were called active. What follows is part of a selection rich in actives, with near analogues and random picks from the rest. Unmarked numbers belong to inactive results. Rule as the data show it: active = max response mostly above about 13% (no sharp cut-off); inactive = mostly below about 14%.

Assay: Cycloheximide Counterscreen for Small Molecule Inhibitors of Shiga Toxin; also: read at 38.3 µM for the half of the compounds with a filed dose; 0% is about no effect
Settings: cell reporter, cycloheximide protein synthesis inhibition counterscreen; active compounds read high
For `COc1ccc2nc(NC(=O)[C@@H]3CCCN3C(=O)c3cccs3)sc2c1`, the max response was 15.2% (active).
`c1ccc2c(-c3nn4nnnc4c4ccccc34)cccc2c1` showed a max response of 8.28%.
With `CCOC(=O)c1c(N)nn(C(=O)c2ccccc2)c1-c1ccccc1` the max response was -1.7%.
Work on `O=C1/C(=C/c2ccc3c(c2)OCO3)CCC/C1=C\c1ccc2c(c1)OCO2` yielded a max response of 0.534%.
With `Cc1ccccc1-c1nc(CS(=O)(=O)CC(=O)N2CCc3ccccc3C2)c(C)o1` the max response was 0.61%.
For `COc1ccc(Nc2ncnc3sc(C)cc23)cc1`, the max response was 41% (active).
`O=C(CN1CCN(C(=S)NC2CCCC2)CC1)Nc1ccc(Oc2ccccc2)cc1` gave a max response of -0.686%.
Molecule `CCOC(=O)c1cnc(-c2ccccc2)nc1Oc1ccc(C)cc1` has a max response of -0.445%.
With `COc1ccc(C2CC(=O)NC(=O)C2)cc1` the max response was 5.71%.
With `O=C(c1ccc(S(=O)(=O)N2CCCC2)cc1)N1CCN(c2ccccc2F)CC1` the max response was -1.05%.
In the case of `COCCn1c(-c2ccc(OC)c(OC)c2)nc2ccccc21`, the max response is reported as 18.4% (active).
For `O=C(Cc1ccc(Cl)cc1)NCc1nc(-c2ccccc2)no1`, the max response was 16.7%.
`Cc1cccc(C2C3=C(CCCC3=O)N=C3c4ccccc4C(=O)C32)c1` (stereo unspecified) gave a max response of -3.21%.
For `C[C@@H]1O[C@@H](OC[C@H]2O[C@@H](Oc3cc(O)c4c(c3)O[C@H](c3ccc(O)c(O)c3)CC4=O)[C@H](O)[C@@H](O)[C@@H]2O)[C@H](O)[C@H](O)[C@H]1O`, the max response was -3.85%.
For `COc1cc(NC(=O)COc2ccccc2Cl)ccc1NC(=O)C(C)C`, the max response was 0.487%.
For `O=C(O)CSCc1nc2ccccc2s1`, the max response was 27.6% (active).
Molecule `Cc1ccc(S(=O)(=O)N2CCN(C(=O)c3cccs3)CC2)cc1` has a max response of -2.84%.
For `c1ccc(Nc2nc(-c3ccncc3)cs2)nc1`, the max response was 36.4% (active).
`COc1ccccc1N1CCN(C(=O)c2cc(-c3ccc(Cl)c(Cl)c3)on2)CC1` showed a max response of -1.8%.
For `O=C(CSc1ccccc1)Nc1ccc(NC(=O)c2ccco2)cc1`, the max response was 16.6%.
With `CC(CN1CCOCC1)OC(=O)c1ccc(C(C)(C)C)cc1` (stereo unspecified) the max response was 16.4% (active).
`Cn1cnc([N+](=O)[O-])c1Sc1ccccc1` gave a max response of -3.34%.
In the case of `CCc1ccc(-c2cc(C(=O)NN3CCN(C)CC3)c3ccccc3n2)cc1`, the max response is reported as 21.6% (active).
For `CCc1nc(SCC(=O)Nc2ccccc2OC)n[nH]1`, the max response was -2%.
Molecule `COc1cc(NC(=O)Nc2ccc(C)cc2)cc([N+](=O)[O-])c1` has a max response of 24%.
In the case of `CC(NC(=O)COc1ccccc1)C(=O)NC1=NCCS1` (stereo unspecified), the max response is reported as 4.07%.
Work on `CCNS(=O)(=O)c1ccc(CCC(=O)N2CCN(c3cc(Cl)ccc3C)CC2)cc1` yielded a max response of -1.74%.
In the case of `O=C(Nc1ccc(C2CC2(Cl)Cl)cc1)c1cccc([N+](=O)[O-])c1` (stereo unspecified), the max response is reported as 40.2% (active).
`COc1ccc(CCNC(=O)C(=O)NCc2ccccc2C)cc1OC` gave a max response of -2.75%.
Molecule `Cc1ccc(CN2CCC(n3nccc3NC(=O)CCCc3ccccc3)CC2)o1` has a max response of 2.06%.
For `CC(C)(C)OC(=O)N1CCC(NC(=O)c2[nH]cnc2C(=O)N[C@@H](Cc2ccccc2)C(=O)OCc2ccccc2)CC1`, the max response was -1.27%.
Work on `COc1ccc(-c2nc(CN3CCN(c4ncccn4)CC3)c(C)o2)cc1C` yielded a max response of -2.33%.
With `CCOC(=O)C(C)n1cnc2c(nnn2-c2cccc(OC)c2)c1=O` (stereo unspecified) the max response was 35.4% (active).
`O=S(=O)(c1ccccc1)N(Cc1cccc(F)c1)c1ccccc1` gave a max response of -0.496%.
In the case of `Cc1ccc(NC(=S)NC(NC(=O)Cc2cccc3ccccc23)C(Cl)(Cl)Cl)cc1` (stereo unspecified), the max response is reported as -3%.
Work on `CCC(Cc1ccccc1)NC(=O)C1CCCCC1` (stereo unspecified) yielded a max response of 5.22%.
Work on `CC(=O)Nc1cc2ccc(OC(C)=O)cc2oc1=O` yielded a max response of -3.66%.
Work on `Cc1nnc(SCC(=O)N/N=C/c2cn(-c3ccccc3)nc2-c2ccc(F)cc2)n1-c1ccccc1` yielded a max response of 10.2%.
`CC(=O)N1CCSc2ccc(S(=O)(=O)N3CCC(C)CC3)cc21` showed a max response of 11.3%.
`N[C@@H](Cc1c[nH]c2ccccc12)c1nnc(SCc2c(F)cccc2Cl)o1` gave a max response of -4%.
Molecule `C=C(C)C(=O)Nc1cccc(C2=NOC3(C2)C[C@H](C(N)=O)N(C(=O)C(c2ccccc2)c2ccccc2)C3)c1` (stereo partly specified) has a max response of -6.93%.
With `COc1ccc2c(c1OC)C(=O)N(c1ccc(O)cc1)C2` the max response was 18.3% (active).
With `COc1cccc(Nc2ncccc2C(=O)O)c1` the max response was 48% (active).
With `CC(C)(C)NC(=O)Cn1nnc(-c2ccccc2Cl)n1` the max response was 53.5% (active).
In the case of `COC(=O)[C@@H](NC(=O)NCc1cccc(OC)c1)C(C)C`, the max response is reported as -2.02%.
With `CCN(CC)C(=O)c1ccc(NC(=O)c2sccc2-c2ccccc2)cc1` the max response was 0.344%.
Work on `COC(=O)N/N=C/c1ccc(/C=N/NC(=O)OC)cc1` yielded a max response of -2.42%.
Molecule `O=C(NCc1ccccc1Cl)C1CCCN1S(=O)(=O)c1ccc(F)cc1` (stereo unspecified) has a max response of -3.67%.
`Nc1nonc1-n1nnc(C(=O)N/N=C/c2c[nH]c3ccccc23)c1-c1ccccc1` gave a max response of 6.03%.
For `CC(C)(C)c1ccc(NC(=O)NCc2ccco2)cc1`, the max response was 47.3% (active).
Work on `O=C(CN1CCCCCC1)Nc1ccc(Cl)cc1F` yielded a max response of 8.65%.
